Data from article PMC11995724, “Antibiotic target discovery by integrated phenotypic and activity-based profiling of electrophilic fragments” (Cell chemical biology, 2025).
Hit rate of the full screen: of about 3,200 compounds, about 110 (3.4%) showed an effect of 50% or more. Shown is part of a subset that was picked to be rich in strong results.

Each compound was assayed on T1, V. cholerae SAD30. Settings: relative growth, OD600, LB; 25 µM; inhibitor.
T1 construct: SAD30
Parameters: species or system S. aureus MSSA476 (TSB) or V. cholerae SAD30 (LB); 384-well bacterial growth screen at 25 uM, OD600 relative to DMSO control

| SMILES | % of control remaining [%] |
| --- | --- |
| C=CC(=O)NCCCc1conc1C [2-N13, N-[3-(3-methyl-1,2-oxazol-4-yl)propyl]prop-2-enamide] | 87.88 |
| Cc1cccc(N2C(=O)C=CC2=O)c1C [10-H05, 1-(2,3-dimethylphenyl)-2,5-dihydro-1H-pyrrole-2,5-dione] | 27.1186 |
| C=CC(=O)N1CCC(C(=O)N2CCN(c3ccnc(C)n3)CC2)CC1 [2-L06, 1-{4-[4-(2-methylpyrimidin-4-yl)piperazine-1-carbonyl]piperidin-1-yl}prop-2-en-1-one] | 88.9607 |
| O=C(CCl)c1c(-c2ccc(F)cc2)[nH]c2ccccc12 [10-P04, 2-chloro-1-[2-(4-fluorophenyl)-1H-indol-3-yl]ethan-1-one] | 95.8504 |
| N#CC(=Cc1cnc(-c2ccccc2)nc1)C(=O)NCc1ccco1 [9-M14, 2-cyano-N-[(furan-2-yl)methyl]-3-(2-phenylpyrimidin-5-yl)prop-2-enamide] | 95.2413 |
| CC(CO)(Cc1ccc(F)cc1)NC(=O)CCl (stereo not drawn) [7-F06, 2-chloro-N-{2-[(4-fluorophenyl)methyl]-1-hydroxypropan-2-yl}acetamide] | 78.5065 |
| C=CC(=O)Nc1cc(Cl)cc(C)c1OC [1-E16, N-(5-chloro-2-methoxy-3-methylphenyl)prop-2-enamide] | 87.145 |
| Cn1c(=O)oc2cc(C(=O)CCl)ccc21 [10-F07, 6-(2-chloroacetyl)-3-methyl-2,3-dihydro-1,3-benzoxazol-2-one] | 44.886 |
| COCC(C)n1c(C)cc(C=C(C#N)C(=O)NS(C)(=O)=O)c1C (stereo not drawn) [8-B04, 2-cyano-N-methanesulfonyl-3-[1-(1-methoxypropan-2-yl)-2,5-dimethyl-1H-pyrrol-3-yl]prop-2-enamide] | 81.6451 |
| CCN(CC)c1ccc(NC(=O)CCl)cc1 [6-N10, 2-chloro-N-[4-(diethylamino)phenyl]acetamide] | 90.5489 |
| CC(=O)NCCc1cc(C(=O)CCl)ccc1F [10-O05, N-{2-[5-(2-chloroacetyl)-2-fluorophenyl]ethyl}acetamide] | 118.138 |
| CCc1ccc(C(=O)CCl)cc1 [10-F18, 2-chloro-1-(4-ethylphenyl)ethan-1-one] | 26.1835 |
| Cc1nc2n(n1)CCN(C(=O)C(C)Cl)C2 (stereo not drawn) [5-A04, 2-chloro-1-{2-methyl-5H,6H,7H,8H-[1,2,4]triazolo[1,5-a]pyrazin-7-yl}propan-1-one] | 108.438 |
| C=CC(=O)NC(c1nc(C)cs1)C1CC1 (stereo not drawn) [3-D21, N-[cyclopropyl(4-methyl-1,3-thiazol-2-yl)methyl]prop-2-enamide] | 100.912 |
| COc1ccc(N2C(=O)C=CC2=O)c(OC)c1 [10-J15, 1-(2,4-dimethoxyphenyl)-2,5-dihydro-1H-pyrrole-2,5-dione] | 26.9628 |
| CCc1cccc2c(C(=O)CCl)c[nH]c12 [10-C12, 2-chloro-1-(7-ethyl-1H-indol-3-yl)ethan-1-one] | 24.3133 |
| CCc1ccc(CC)c(C(=O)CCl)c1 [10-H14, 2-chloro-1-(2,5-diethylphenyl)ethan-1-one] | 95.8504 |
| O=C(CCl)N(Cc1ccc(Cl)cc1)C12CC3CC(CC(C3)C1)C2 [4-H07, N-(adamantan-1-yl)-2-chloro-N-[(4-chlorophenyl)methyl]acetamide] | 55.3806 |
| c1nc(N2CCSSCC2)c2c3c(sc2n1)CCCC3 [10-M22, 3-(1,2,5-dithiazepan-5-yl)-8-thia-4,6-diazatricyclo[7.4.0.0,2,7]trideca-1(9),2,4,6-tetraene] | 79.3298 |
| C=CC(=O)N1CCC(C(=O)Nc2ccccc2NS(C)(=O)=O)CC1 [3-C06, N-(2-methanesulfonamidophenyl)-1-(prop-2-enoyl)piperidine-4-carboxamide] | 107.793 |
| C=CC(=O)N1CCC(C(=O)N(C)Cc2ccon2)CC1 [2-I14, N-methyl-N-[(1,2-oxazol-3-yl)methyl]-1-(prop-2-enoyl)piperidine-4-carboxamide] | 86.7992 |
| N#CC(=Cc1ccc(Cl)cc1Cl)C(=O)Nc1nccs1 [9-H19, 2-cyano-3-(2,4-dichlorophenyl)-N-(1,3-thiazol-2-yl)prop-2-enamide] | 79.4697 |
| CC(=O)N(C)Cc1ccc(C(=O)CCl)cc1 [10-H04, N-{[4-(2-chloroacetyl)phenyl]methyl}-N-methylacetamide] | 100.682 |
| Cc1cc(C(=O)CCl)c(C)n1CCc1ccccc1 [10-B18, 2-chloro-1-[2,5-dimethyl-1-(2-phenylethyl)-1H-pyrrol-3-yl]ethan-1-one] | 95.3828 |
| O=C1C=CC(=O)N1CCc1ccccc1F [10-G03, 1-[2-(2-fluorophenyl)ethyl]-2,5-dihydro-1H-pyrrole-2,5-dione] | 22.2872 |
| O=C(CCl)c1cc(Cl)ccc1Cl [10-E16, 2-chloro-1-(2,5-dichlorophenyl)ethan-1-one] | 49.5617 |
| CC(c1ccccc1F)N1CCCC(NC(=O)CCl)C1=O (stereo not drawn) [5-I10, 2-chloro-N-{1-[1-(2-fluorophenyl)ethyl]-2-oxopiperidin-3-yl}acetamide] | 94.4836 |
| C=CC(=O)NC1CN(S(=O)(=O)c2ccc3c(c2)OCCO3)C1 [2-E11, N-[1-(2,3-dihydro-1,4-benzodioxine-6-sulfonyl)azetidin-3-yl]prop-2-enamide] | 95.7541 |
| Cc1cc(C(=O)CCl)c(F)cc1F [10-O03, 2-chloro-1-(2,4-difluoro-5-methylphenyl)ethan-1-one] | 34.9114 |
| O=C(CCl)Cc1c(Cl)cccc1Cl [10-K15, 1-chloro-3-(2,6-dichlorophenyl)propan-2-one] | 45.6653 |
